± gives the standard deviation. Whole data set: some 8,200 sequences, median “pre-steady-state target cleavage rate” near 0.024, cut for the highest 2% near 1.3. The sample holds the highest values, similar sequences and a random draw of the others, so the mix is not that of the screen.
Test system: MIWI (PIWIL1) piRISC loaded with L1MC piRNA (30 nt)
Assay: pre-steady-state target cleavage rate (min^-1); MIWI and MILI are mouse PIWI proteins and EfPiwi is from a freshwater sponge; tags in brackets are library labels; higher = faster piRNA-guided slicing of the target
Settings: guide: L1MC piRNA 5'p-UAACUAAAUACUAUGCAAGCUGUAGGUCCU
Method in brief: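 Cleave-'n-Seq measured uncleaved targets by sequencing after a transcribed, DNA-blocked target RNA library […] was mixed with 1 nM active affinity-purified piRISC holding one synthetic guide, with or without 500 nM GTSF1 partner protein, at 33 °C in HEPES–potassium acetate buffer for 0–8 or 0–960 min. Counts were normalised to depth and to weakly complementary targets, three trials were pooled, and k3 was capped at 0.0001 min^-1. A burst-and-steady-state fit gave the pre-steady-state cleavage rate.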

[1] = auxiliary factor: 500 nM mouse GTSF1
[2] = auxiliary factor: none (no GTSF1)
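Also: 1 nM active piRISC with 0.1 nM target library at 33 °C single turnover.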

| Sequence | pre-steady-state target cleavage rate [1] | pre-steady-state target cleavage rate [2] |
| --- | --- | --- |
| UCCACCUACAGCAUGGAUAGUAUUUAGUUA | 1.34 ± 0.062 | 0.0231 ± 0.0039 |
| AGGACCUACAGCUAUGCAUAGUAUUUAGUUA | 0.962 ± 0.052 | 0.0545 ± 0.011 |
| UCCUGGAACAGUUGCAUAGUAUUUAGUUA | 0.337 ± 0.022 | 0.00545 ± 0.0021 |
| UGGACCUACAGCUUGCAAUAGUAUUUAGUUA | 0.0655 ± 0.011 | – |
| AGGACCUACAGCUUGCAUGUAUUUAGUUA | 0.485 ± 0.048 | 0.00718 ± 0.0034 |
| UCCACCUACAGUUUGCAUAGUAUUUAGUUA | 0.892 ± 0.072 | 0.0474 ± 0.0076 |
| UCGACCACAGCUUGCAUAGUAUUUAGUUA | 1.22 ± 0.051 | 0.0643 ± 0.011 |
| AGGACCUACAGCGUGCAUAGUAUUUAGUUA | 1.34 ± 0.054 | 0.0658 ± 0.011 |
| UCGACGUACAGCUUGCAAAGUAUUUAGUUA | 1.26 ± 0.043 | 0.0364 ± 0.0077 |
| UCCUCCUACAGCUUGCAUAGUAUCUUAGUUA | 0.96 ± 0.045 | 0.016 ± 0.0044 |
| ACGACCUACAGCUUGCAUAGUAUUUAGAUA | 0.62 ± 0.044 | 0.0521 ± 0.011 |
| UCCUGGAUCUGCAUGCAUAGUAUUUAGUUA | 0.204 ± 0.024 | 0.00439 ± 0.002 |
| UCCUGCUACAGCUUGGUUAGUAUUUUCAAA | 0.00524 ± 0.0039 | – |
| UGGACCUACAGCGUUGCAUAGUAUUUAGUUA | 1.33 ± 0.11 | 0.0647 ± 0.013 |
| ACGACCUACAGCUUGCAUAGUAUUUUCAAA | 0.618 ± 0.067 | 0.00505 ± 0.004 |
| UCCUGGAACAGCUUGCAUAGUAUUUAGUUA [g2:g23:cont:t1A] | 1.18 ± 0.034 | 0.0833 ± 0.014 |
| UCCUGGUACAGGAAGCAUAGUAUUUAGUAA | 0.0592 ± 0.011 | – |
| AGGACCCACAGCUUGCAUAGUAUUUAGUUA | 1.47 ± 0.093 | 0.0682 ± 0.0093 |
| UCCUGGAUCAGCCUGCAUAGUAUUUAGUUA | 1.02 ± 0.045 | 0.0431 ± 0.008 |
| UCCUCGUACAGCUUGCAUAGUAUUUAGAAA | 0.363 ± 0.029 | 0.00538 ± 0.0021 |
| AGGACCUACAGCUUCGCAUAGUAUUUAGUUA | 1.27 ± 0.071 | 0.0296 ± 0.0087 |
| UCCUCCUACACCUUGCAAAGUAUUUAGUUA | 0.831 ± 0.043 | 0.0328 ± 0.0065 |
| UCCACCUUCAGCUUGCUUAGUAUUUAGUUA | 1.16 ± 0.037 | 0.0231 ± 0.005 |
| UGGACCUACACGUUGCAUAGUAUUUACAAA | 0.103 ± 0.013 | – |
| AGGAGGAACAGCUUGCAUAGUAUUUAGUUA | 1.41 ± 0.065 | 0.0955 ± 0.019 |
| UCCACCAACAGCUUCCAUAGUAUUUAGUUA | 0.0426 ± 0.015 | 0.00399 ± 0.0017 |

| Sequence | pre-steady-state target cleavage rate [1] | pre-steady-state target cleavage rate [2] |
| --- | --- | --- |
| UCCUGGAACAGCAUGCAUAGUAUUUACUUA | 0.446 ± 0.045 | 0.0279 ± 0.0094 |
| UCCACCUACAGGUUGCAAAGUAUUUAGUUA | 1 ± 0.04 | 0.0166 ± 0.0038 |
| AGGACCUACACGCUUGCAUAGUAUUUAGUUA | 1.1 ± 0.065 | 0.0703 ± 0.01 |
| UGGACCUACUGCUUGCAUUGUAUUUAGUUA | 0.868 ± 0.041 | 0.0358 ± 0.009 |
| AGGACGAUCAGCUUGCAUAGUAUUUAGUUA | 1.43 ± 0.068 | 0.0865 ± 0.016 |
| UCCUGGAUGAGCUUGCAUAGUAUAUUGUUA | 0.165 ± 0.021 | 0.0157 ± 0.004 |
| UCGACCUACAGCUUGCAUAGUAUUUAGUA | 0.778 ± 0.039 | 0.0159 ± 0.0051 |
| UCCACCUAGAGCUUGCUUAGUAUUUAGUUA | 0.549 ± 0.044 | 0.0205 ± 0.0044 |
| UCGAACCUACAGCUUGCAUAGUAUUUAGUUA | 1.37 ± 0.046 | 0.0781 ± 0.016 |
| UCCUGGAUCAGCUUGAUAGUAUUUAGUUA | 0.0664 ± 0.007 | 0.00393 ± 0.0017 |
| UCCUGGAACAGCUUGCAAUGUAUUUAGUUA | 0.265 ± 0.02 | 0.00723 ± 0.0039 |
| AGGAGCUUCAGCUUGCAUAGUAUUUAGUUA | 1.48 ± 0.047 | 0.0864 ± 0.015 |
| UCGACCUACAGCCUGCAUAGUAUUUAGUUA | 1.41 ± 0.038 | 0.0857 ± 0.015 |
| AGGACCUACGAGCUUGCAUAGUAUUUAGUUA | 0.726 ± 0.086 | 0.0555 ± 0.014 |
| UCGACCUACACGCUUGCAUAGUAUUUAGUUA | 1.23 ± 0.063 | 0.0454 ± 0.0074 |
| UCGACCUACUGCUUGCAUAGUAUUUAGUUA | 1.41 ± 0.035 | 0.0694 ± 0.011 |
| UCCACCUACAGCUUGCUUAGUAUUUAGUAA | 0.484 ± 0.044 | 0.0103 ± 0.0023 |
| UCCUGGUACAGCUUGCAUAGUAUUAUGAAA | 0.119 ± 0.037 | – |
| UCCUGGAUGAGCUUGCUAUGUAUUUAGUUA | 0.00494 ± 0.0027 | 0.00308 ± 0.0029 |
| UCGACCUACACCUUGGAUAGUAUUUAGUUA | 0.854 ± 0.076 | 0.0364 ± 0.0044 |
| AGGACCUACAGCUUGGUUAGUAUUUACAAA | 0.0786 ± 0.021 | – |
| UCCUGCUACAGCUUGCAAACUAUUUAGUUA | 0.363 ± 0.027 | 0.00719 ± 0.0031 |
| UGGACCUACACUUGCAUAGUAUUUAGUUA | 1.33 ± 0.082 | 0.045 ± 0.0091 |
| UCCUGCUUGAGCUUGCAUAGUAUUUAGUAA | 0.491 ± 0.051 | 0.0206 ± 0.004 |
| UCCUGGAACAGCUUGCAUAGUUAUUAGUUA | 0.113 ± 0.015 | 0.015 ± 0.0044 |
| UCCUGCUACAGCUUCCAUAGAAUUUAGUUA | 0.0338 ± 0.013 | – |

| Sequence | pre-steady-state target cleavage rate [1] | pre-steady-state target cleavage rate [2] |
| --- | --- | --- |
| UCCUGGAUGUCCUUGCAUAGUAUUGAGUUA | 0.142 ± 0.031 | 0.00653 ± 0.0024 |
| UCCUCGAUCAGCUUGCAUAGUAUUUAGAAA | 0.422 ± 0.044 | 0.00569 ± 0.0022 |
| UCCUGGAACACCUUGGAUAGUAUUUAGUUA | 0.286 ± 0.038 | 0.00651 ± 0.0022 |
| UCCCCCUACAGCUUGCAUAGUAUUUAGUUA | 1.28 ± 0.039 | 0.0819 ± 0.014 |
| UCCAGCUACAGCUUGCAUAGUAUUAAGUUA | 0.558 ± 0.043 | 0.015 ± 0.0026 |
| UCCUGCUACAGCUUGCAUGUAUUUAGUUA | 0.413 ± 0.054 | 0.00516 ± 0.0026 |
| UCCUGGAUCUAGCUUGCAUAGUAUUUAGUUA | 0.86 ± 0.04 | 0.0445 ± 0.011 |
| UGGACGUACAGCUUGCAUAGUAUUUAGUUA | 1.26 ± 0.051 | 0.0691 ± 0.012 |
| UCCUGGAUGAGCUUGCAUAGUAUUAUGUUA | 0.194 ± 0.027 | 0.0102 ± 0.0042 |
| UCCUGGAUCAGCUCUGCAUAGUAUUUAGUUA | 0.985 ± 0.054 | 0.0138 ± 0.0041 |
| UGGACCUACAGCUUGCAUAGUUAAUAGAAA | 0.0323 ± 0.01 | – |
| UCCAGGAACAGCUUGCAUAGUAUUUACAAA | 0.328 ± 0.041 | 0.00665 ± 0.0019 |
| UCCACCUACAGCUUGGAUAGUAUUUUCAAA | 0.0295 ± 0.012 | – |
| AGGAGCUACAGCUUGCAUAGUAUUUAGUAA | 1.02 ± 0.092 | 0.0616 ± 0.012 |
| UCCUGCUUCAGCUUGCAUAGUAAUUAGUUA | 0.823 ± 0.043 | 0.0173 ± 0.0042 |
| UCCUGCUACAGCAUGCAUAGUAUUUAGUAA | 0.655 ± 0.063 | 0.00614 ± 0.0024 |
| AGGUCCUACAGCAUGCAUAGUAUUUAGUUA | 1.33 ± 0.062 | 0.107 ± 0.026 |
| UCCUGGUACAGCUUGGUUAGUAUUUAGUAA | 0.412 ± 0.079 | 0.0101 ± 0.0031 |
| UCCUGGAACACCUUGCUUAGUAUUUAGUUA | 0.239 ± 0.032 | 0.00546 ± 0.0019 |
| UGGACCUACAGAUUGCAUAGUAUUUAGUUA | 1.12 ± 0.11 | 0.042 ± 0.0077 |
| UCGACCUACCAGCUUGCAUAGUAUUUAGUUA | 1.29 ± 0.064 | 0.0725 ± 0.016 |
| AGGACCUACAGCUUGGAUAGUAUUUACUUA | 0.478 ± 0.054 | 0.0287 ± 0.0043 |
| AGGACCUACAGCUGGCAUAGUAUUUAGUUA | 1.29 ± 0.057 | 0.0579 ± 0.011 |
| UGGACCUACAGCAUGCUUAGUAUUUAGUUA | 0.877 ± 0.056 | 0.0147 ± 0.0037 |
| UCCACCUACAGCUUGGAAAGUAUUUAGUUA | 1.01 ± 0.03 | 0.00576 ± 0.0018 |

— the supplement of paper PMC10338343
